18 molecules from PubChem BioAssay (EPA / NIEHS) can be followed below.

One test deals with CDK2 (gene 1017) (UniProt P24941). The test can be described thus: NVS_ENZ_hCDK2: NovaScreen (NVS) Enzymatic Assay for human Cyclin-Cependent Kinase 2 (CDK2) (AID 2283144). A digest of the protocol:
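Cell-free recombinant human CDK2 with fluorescent substrate, product separated by electrophoretic mobility shift; 1 hr read. Primary screen at 25 uM in duplicate, actives retested in concentration-response up to 50 uM; loss of signal versus DMSO.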

The target in test [1] is human MAP Kinase-Activated Protein Kinase 2 (MAPKAPK2), MAPKAPK2 (gene 9261) (UniProt P49137). The test can be described thus: NVS_ENZ_hMAPKAPK2: NovaScreen (NVS) Enzymatic Assay for human MAP Kinase-Activated Protein Kinase 2 (MAPKAPK2) (AID 2283178). A digest of the protocol:
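Cell-free recombinant human MAPKAPK2 activity measured by fluorescence with electrophoretic mobility shift separation of substrate and product, 1 hr after dosing. Loss of signal versus DMSO; primary screen at 25 uM, concentration-response up to 50 uM.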

In test [2] the target is Collagenase 3 (Homo sapiens) (UniProt P45452). The test can be described thus: NVS_ENZ_hMMP13: NovaScreen (NVS) Enzymatic Assay for human Matrix Metalloproteinase-13 (MMP13) (AID 2283182). A digest of the protocol: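 Recombinant MMP13 cleaving fluorescent substrate, cell-free, measured 1 h after dosing. Primary duplicate screen at 25 uM; actives tested in concentration-response up to 50 uM; loss of signal relative to DMSO.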

The target in test [3] is human Ephrin type-A Receptor 1 (EphA1), EPHA1 (gene 2041) (UniProt P21709). The test is described as follows: NVS_ENZ_hEphA1: NovaScreen (NVS) Enzymatic Assay for human Ephrin type-A Receptor 1 (EphA1) (AID 2283158).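 Note: activity is signal loss versus DMSO meaning EphA1 kinase inhibition.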 In outline: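 Here the EphA1 protein is recombinant and the substrate fluorescent, with electrophoretic separation before fluorescence detection at 1 hour. Signal loss against DMSO defines activity; plate controls included; follow-up concentration series reach 50 uM.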

The target of test [4] is human FYN Proto-Oncogene, Src family Tyrosine Kinase (Fyn), FYN (gene 2534) (UniProt P06241). The test is described as follows: NVS_ENZ_hFyn: NovaScreen (NVS) Enzymatic Assay for human FYN Proto-Oncogene, Src family Tyrosine Kinase (Fyn) (AID 2283161). A digest of the protocol: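 Recombinant enzyme with fluorescent substrate, product separated by electrophoretic mobility shift; read 1 h after dosing. Duplicate 25 uM single-point screen, actives retested in concentration series; loss of signal vs DMSO.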

Test [5] has as its target human LYN Proto-Oncogene, Src family Tyrosine Kinase (LynA), LYN (gene 4067) (UniProt P07948). The test is described as follows: NVS_ENZ_hLynA: NovaScreen (NVS) Enzymatic Assay for human LYN Proto-Oncogene, Src family Tyrosine Kinase (LynA) (AID 2283173). A digest of the protocol: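 Recombinant kinase with fluorescent substrate; product separated from substrate by electrophoretic mobility shift and read 1 h after dosing. Duplicate screen at 25 uM, then concentration-response up to 50 uM; activity scored as signal loss against DMSO.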

In test [6] the target is human Matrix Metalloproteinase-2 (MMP2), MMP2 (gene 4313) (UniProt P08253). The test is described as follows: NVS_ENZ_hMMP2: NovaScreen (NVS) Enzymatic Assay for human Matrix Metalloproteinase-2 (MMP2) (AID 2283184). In outline: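 Cell-free recombinant MMP2 activity with a fluorescent substrate, read 1 h after dosing. Primary screen in duplicate at 25 uM; actives then run in concentration series; loss of signal fitted versus DMSO.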

The target of test [7] is human Matrix Metalloproteinase-7 (MMP7), MMP7 (gene 4316) (UniProt P09237). The test is described as follows: NVS_ENZ_hMMP7: NovaScreen (NVS) Enzymatic Assay for human Matrix Metalloproteinase-7 (MMP7) (AID 2283183). A digest of the protocol: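 Cell-free fluorescence enzymatic assay read 1 h after compound addition, activity loss analyzed against DMSO. Primary duplicate testing at 25 uM; compounds meeting threshold rerun in singleton concentration-response up to 50 uM.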

The target of test [8] is Glycogen synthase kinase-3 beta (Homo sapiens) (UniProt P49841). The test can be described thus: NVS_ENZ_hGSK3b: NovaScreen (NVS) Enzymatic Assay for human Glycogen Synthase Kinase-3 beta (GSK3b) (AID 2283165). A digest of the protocol:
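Recombinant enzyme with specific fluorescent substrate, 1 h, product separated by electrophoretic mobility shift. Primary duplicate screen at 25 uM; actives (e.g. 30% inhibition) followed in singleton concentration-response to 50 uM. Signal loss fitted versus DMSO.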

In test [9] the target is human Janus Kinase 2 (Jak2), JAK2 (gene 3717) (UniProt O60674). The test can be described thus: NVS_ENZ_hJak2: NovaScreen (NVS) Enzymatic Assay for human Janus Kinase 2 (Jak2) (AID 2283169). In outline: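 Cell-free recombinant human JAK2 enzyme activity assay, fluorescence/electrophoretic mobility shift read 1 h after dosing. Screened in duplicate at 25 uM, then concentration-response up to 50 uM; activity as signal loss relative to DMSO.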

Test [10] deals with Mitogen-activated protein kinase 3 (Homo sapiens) (UniProt P27361). The test is described as follows: NVS_ENZ_hMAPK3: NovaScreen (NVS) Enzymatic Assay for human Mitogen-Activated Protein Kinase 3 (MAPK 3) (AID 2283177). In outline: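 Cell-free enzymatic assay with recombinant protein and specific substrate; fluorescence and electrophoretic mobility shift read-out 1 h after dosing. Primary screen duplicate at 25 uM; actives then run in concentration-response up to 50 uM, loss of signal versus DMSO.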

In test [11] the target is human Esterase Plasma (ES), BCHE (gene 590) (UniProt P06276). The test is described as follows: NVS_ENZ_hES: NovaScreen (NVS) Enzymatic Assay for human Esterase Plasma (ES) (AID 2283157). In outline: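 Cell-free enzyme assay using esterase extracted from human plasma; colorimetric absorbance read 0.25 hour after dosing. Single-concentration duplicate screen at 25 uM, then concentration-response up to 50 uM; loss of signal scored against DMSO baseline.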

The structures appear in SMILES notation. Results filed as inconclusive are left out. The source made the active and inactive calls. Rule for the calls: active = hit-call score of the fitted dose curve at least 0.9, where 1 is the maximum; inconclusive = response in the unintended direction; inactive = score below 0.9.

Glycogen synthase kinase-3 beta (Homo sapiens), sequence (P49841 whole entry, looked up): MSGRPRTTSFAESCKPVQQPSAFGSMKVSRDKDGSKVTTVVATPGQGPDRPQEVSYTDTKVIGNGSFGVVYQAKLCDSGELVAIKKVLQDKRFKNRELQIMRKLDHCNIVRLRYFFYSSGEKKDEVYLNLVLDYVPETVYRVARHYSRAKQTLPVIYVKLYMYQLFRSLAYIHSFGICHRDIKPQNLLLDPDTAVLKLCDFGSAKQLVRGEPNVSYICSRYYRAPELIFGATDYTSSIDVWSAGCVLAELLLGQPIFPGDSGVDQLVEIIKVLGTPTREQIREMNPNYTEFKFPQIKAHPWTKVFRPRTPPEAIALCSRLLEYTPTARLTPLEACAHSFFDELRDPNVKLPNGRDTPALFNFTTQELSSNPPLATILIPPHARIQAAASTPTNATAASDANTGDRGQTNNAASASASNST
human FYN Proto-Oncogene, Src family Tyrosine Kinase (Fyn), FYN (gene 2534), sequence (P06241 whole entry, looked up): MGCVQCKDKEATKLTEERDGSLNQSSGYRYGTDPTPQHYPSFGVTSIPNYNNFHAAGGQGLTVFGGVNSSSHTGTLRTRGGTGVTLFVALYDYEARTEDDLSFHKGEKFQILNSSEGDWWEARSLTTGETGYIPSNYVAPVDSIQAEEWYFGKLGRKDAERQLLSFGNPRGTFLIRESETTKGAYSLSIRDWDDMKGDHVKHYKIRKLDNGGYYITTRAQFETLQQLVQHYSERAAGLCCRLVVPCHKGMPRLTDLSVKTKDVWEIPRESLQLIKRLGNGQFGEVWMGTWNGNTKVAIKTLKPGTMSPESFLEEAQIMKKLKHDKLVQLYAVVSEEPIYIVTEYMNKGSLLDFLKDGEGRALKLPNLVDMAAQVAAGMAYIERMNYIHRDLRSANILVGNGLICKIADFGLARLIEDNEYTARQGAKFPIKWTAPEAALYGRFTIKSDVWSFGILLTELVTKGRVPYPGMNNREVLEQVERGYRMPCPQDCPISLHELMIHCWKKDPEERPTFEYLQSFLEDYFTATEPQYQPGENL
human Ephrin type-A Receptor 1 (EphA1), EPHA1 (gene 2041), sequence (P21709 whole entry, looked up): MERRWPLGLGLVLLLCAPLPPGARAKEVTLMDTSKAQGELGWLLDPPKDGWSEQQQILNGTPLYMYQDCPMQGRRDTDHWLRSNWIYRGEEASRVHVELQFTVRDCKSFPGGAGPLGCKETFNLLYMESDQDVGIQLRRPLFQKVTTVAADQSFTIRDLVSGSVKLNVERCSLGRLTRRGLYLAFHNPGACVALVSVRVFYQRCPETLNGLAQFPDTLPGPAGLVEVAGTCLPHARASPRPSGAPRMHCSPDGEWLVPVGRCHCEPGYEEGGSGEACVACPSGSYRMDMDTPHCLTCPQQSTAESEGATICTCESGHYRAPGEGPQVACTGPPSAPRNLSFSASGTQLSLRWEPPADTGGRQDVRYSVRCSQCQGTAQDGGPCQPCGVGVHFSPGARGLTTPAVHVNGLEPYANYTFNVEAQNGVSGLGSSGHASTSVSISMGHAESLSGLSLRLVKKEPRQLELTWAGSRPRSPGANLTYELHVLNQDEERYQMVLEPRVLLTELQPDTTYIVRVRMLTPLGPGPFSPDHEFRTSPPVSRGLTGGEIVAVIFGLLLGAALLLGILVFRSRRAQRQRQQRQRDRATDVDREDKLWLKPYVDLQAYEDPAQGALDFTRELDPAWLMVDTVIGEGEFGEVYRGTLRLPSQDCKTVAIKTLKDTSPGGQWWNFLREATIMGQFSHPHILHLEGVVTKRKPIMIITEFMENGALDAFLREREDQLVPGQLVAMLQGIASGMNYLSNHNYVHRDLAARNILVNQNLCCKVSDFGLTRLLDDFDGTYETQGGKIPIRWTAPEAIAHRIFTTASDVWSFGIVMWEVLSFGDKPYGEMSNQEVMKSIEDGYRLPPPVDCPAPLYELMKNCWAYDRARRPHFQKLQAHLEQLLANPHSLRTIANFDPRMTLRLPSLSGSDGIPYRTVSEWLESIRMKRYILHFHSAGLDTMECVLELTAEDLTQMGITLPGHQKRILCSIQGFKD
human LYN Proto-Oncogene, Src family Tyrosine Kinase (LynA), LYN (gene 4067), sequence (P07948 whole entry, looked up): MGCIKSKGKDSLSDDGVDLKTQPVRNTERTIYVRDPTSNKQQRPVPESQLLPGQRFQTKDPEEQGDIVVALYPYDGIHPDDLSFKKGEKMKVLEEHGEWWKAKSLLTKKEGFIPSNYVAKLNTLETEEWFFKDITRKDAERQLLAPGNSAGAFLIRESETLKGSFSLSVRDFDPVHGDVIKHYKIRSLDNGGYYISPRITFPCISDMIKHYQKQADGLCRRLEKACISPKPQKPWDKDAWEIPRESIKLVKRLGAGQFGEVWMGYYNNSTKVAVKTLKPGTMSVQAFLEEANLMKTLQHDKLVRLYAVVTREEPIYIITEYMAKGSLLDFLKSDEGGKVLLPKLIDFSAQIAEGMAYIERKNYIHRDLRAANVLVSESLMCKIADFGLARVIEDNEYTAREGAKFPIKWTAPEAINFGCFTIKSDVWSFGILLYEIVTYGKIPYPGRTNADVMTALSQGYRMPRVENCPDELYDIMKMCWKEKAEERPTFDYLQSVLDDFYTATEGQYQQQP
human Esterase Plasma (ES), BCHE (gene 590), sequence (P06276 whole entry, looked up): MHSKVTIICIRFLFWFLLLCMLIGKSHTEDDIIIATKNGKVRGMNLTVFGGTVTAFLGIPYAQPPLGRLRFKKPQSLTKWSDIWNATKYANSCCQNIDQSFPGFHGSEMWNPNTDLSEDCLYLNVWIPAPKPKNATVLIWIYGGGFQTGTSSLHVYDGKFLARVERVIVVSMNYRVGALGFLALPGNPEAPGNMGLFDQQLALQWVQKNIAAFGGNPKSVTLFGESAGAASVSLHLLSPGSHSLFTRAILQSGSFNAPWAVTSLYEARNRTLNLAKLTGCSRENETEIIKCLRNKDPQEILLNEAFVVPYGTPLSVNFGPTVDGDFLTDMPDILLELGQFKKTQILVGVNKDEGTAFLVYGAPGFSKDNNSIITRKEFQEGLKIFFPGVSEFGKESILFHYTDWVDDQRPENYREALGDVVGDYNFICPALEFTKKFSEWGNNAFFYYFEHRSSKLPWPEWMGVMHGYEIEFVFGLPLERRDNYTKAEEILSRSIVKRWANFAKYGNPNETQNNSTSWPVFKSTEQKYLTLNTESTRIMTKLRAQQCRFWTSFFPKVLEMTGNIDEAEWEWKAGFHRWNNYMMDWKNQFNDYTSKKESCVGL
human Matrix Metalloproteinase-7 (MMP7), MMP7 (gene 4316), sequence (P09237 whole entry, looked up): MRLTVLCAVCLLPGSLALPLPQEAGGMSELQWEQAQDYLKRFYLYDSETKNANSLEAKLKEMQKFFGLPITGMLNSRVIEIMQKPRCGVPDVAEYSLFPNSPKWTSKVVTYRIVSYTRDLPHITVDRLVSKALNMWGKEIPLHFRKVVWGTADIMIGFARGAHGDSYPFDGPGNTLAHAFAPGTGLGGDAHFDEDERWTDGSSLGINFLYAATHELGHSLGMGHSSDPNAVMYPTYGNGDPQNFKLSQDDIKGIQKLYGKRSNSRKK
human Janus Kinase 2 (Jak2), JAK2 (gene 3717), sequence (O60674 whole entry, looked up): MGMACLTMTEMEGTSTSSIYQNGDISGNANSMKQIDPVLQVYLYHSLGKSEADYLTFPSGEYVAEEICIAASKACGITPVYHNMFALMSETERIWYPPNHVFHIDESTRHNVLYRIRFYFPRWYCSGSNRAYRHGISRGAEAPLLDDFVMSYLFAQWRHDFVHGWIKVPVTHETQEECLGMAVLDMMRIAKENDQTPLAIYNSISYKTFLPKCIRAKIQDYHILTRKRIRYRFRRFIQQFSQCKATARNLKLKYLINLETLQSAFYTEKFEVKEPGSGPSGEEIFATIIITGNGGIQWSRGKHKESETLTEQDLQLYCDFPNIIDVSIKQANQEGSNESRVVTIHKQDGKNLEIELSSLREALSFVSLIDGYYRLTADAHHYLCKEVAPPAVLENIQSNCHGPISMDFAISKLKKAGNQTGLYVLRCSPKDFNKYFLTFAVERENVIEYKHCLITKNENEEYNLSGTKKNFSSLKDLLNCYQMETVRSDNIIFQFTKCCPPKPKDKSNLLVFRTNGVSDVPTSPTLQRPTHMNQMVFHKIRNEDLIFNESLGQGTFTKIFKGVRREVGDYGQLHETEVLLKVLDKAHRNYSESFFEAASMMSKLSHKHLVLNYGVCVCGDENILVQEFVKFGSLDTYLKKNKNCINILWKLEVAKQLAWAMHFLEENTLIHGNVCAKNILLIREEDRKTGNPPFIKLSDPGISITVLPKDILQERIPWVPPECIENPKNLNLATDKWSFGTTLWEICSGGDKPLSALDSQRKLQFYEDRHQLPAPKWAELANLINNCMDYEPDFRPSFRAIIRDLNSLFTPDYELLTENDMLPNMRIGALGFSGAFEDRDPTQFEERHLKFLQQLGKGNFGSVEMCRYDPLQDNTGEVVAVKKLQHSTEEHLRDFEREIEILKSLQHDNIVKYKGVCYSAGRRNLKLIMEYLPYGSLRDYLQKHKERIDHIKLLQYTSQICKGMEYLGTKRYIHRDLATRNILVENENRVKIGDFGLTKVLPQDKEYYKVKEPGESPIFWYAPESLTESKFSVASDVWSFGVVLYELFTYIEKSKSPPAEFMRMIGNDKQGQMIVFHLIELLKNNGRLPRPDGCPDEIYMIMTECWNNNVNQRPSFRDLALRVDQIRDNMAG
human MAP Kinase-Activated Protein Kinase 2 (MAPKAPK2), MAPKAPK2 (gene 9261), sequence (P49137 whole entry, looked up): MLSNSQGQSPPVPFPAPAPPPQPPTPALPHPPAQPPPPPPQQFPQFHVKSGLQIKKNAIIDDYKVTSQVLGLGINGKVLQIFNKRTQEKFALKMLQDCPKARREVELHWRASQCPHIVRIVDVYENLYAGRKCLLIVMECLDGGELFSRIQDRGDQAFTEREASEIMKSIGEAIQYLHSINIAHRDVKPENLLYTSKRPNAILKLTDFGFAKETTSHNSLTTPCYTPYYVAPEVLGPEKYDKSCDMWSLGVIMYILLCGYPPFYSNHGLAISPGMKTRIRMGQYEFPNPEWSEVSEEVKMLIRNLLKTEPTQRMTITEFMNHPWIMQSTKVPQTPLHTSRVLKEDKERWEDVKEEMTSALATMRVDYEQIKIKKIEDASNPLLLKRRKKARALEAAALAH

Turning to `CCCCCCCCCCCCc1ccccc1S(=O)(=O)O`, in the test with CDK2 (gene 1017), the molecule was called inactive. For the same molecule, the concentration at half-maximal activity (AC50) in test [1] is 26.5 µM (active); in [2] it was 31.8 µM (active).

For the molecule `O=C(O)Cc1cc(I)c(Oc2cc(I)c(O)c(I)c2)c(I)c1`, the molecule was called inactive (with CDK2 (gene 1017); in [3]; in [4]).

In the case of `ClC1=C(Cl)C(Cl)(Cl)C(Cl)=C1Cl`, the result in [3] was inactive.

Consider `CCN(CC)CCNc1ccc(CNC=O)c2sc3ccc(OC)cc3c(=O)c12`, for which the AC50 in test [4] is 2.1 µM (active). Further, the molecule was classed as inactive in test [5].

For `Cc1oc(-c2ccccc2)nc1CCOc1ccc(C[C@H](Nc2ccccc2C(=O)c2ccccc2)C(=O)O)cc1`, the AC50 was 7.33 µM (active) in [2] and 16.1 µM (active) in test [6].

For `COCC(C)OCC(C)O` (centres undefined), in test [7], the molecule was classed as inactive.

With `c1ccc2cc3c(ccc4ccccc43)cc2c1`, the outcome in [7] was inactive.

Turning to `CCc1nn(C2CCCCC2)c2cc(C3(C#N)CCC(C(=O)O)CC3)ccc12` (centres undefined), the AC50 in [2] was 19.4 µM (active).

As to `CC(C)(C)c1ccc(O)c(C(C)(C)C)c1`, the outcome in [8] was inactive.

On to `CN1CCN(c2ccccc2/C=C2\SCCN(c3ccc(Cl)c(Cl)c3)C2=O)CC1`, for which the result in test [9] and in test [6] was inactive.

Consider `COCC(C)O` (centres undefined), for which the outcome in test [3] was inactive.

As for `CCCCCCCC(=O)O`, the molecule was classed as inactive in test [4], in test [9], in test [5] and in test [10].

Take `Oc1cccc(O)c1`: in test [8], the call was inactive.

On to `NC(=O)N(O)[C@@H]1C=C[C@H](Oc2cccc(Oc3ccc(F)cc3)c2)C1`, for which the molecule was called inactive in test [11].

With `CCCCCCCCC(=O)O`, the result in [8] was inactive.

For the molecule `C[C@@H]1C[C@H]2[C@@H]3CCC4=CC(=O)C=C[C@]4(C)[C@@]3(F)[C@@H](O)C[C@]2(C)[C@@]1(O)C(=O)COP(=O)(O)O`, the result in test [3] was inactive.

Turning to `CC(C)(C)c1cc(C(C)(C)C)c(O)c(C(C)(C)C)c1`, the molecule was called inactive in test [8].

As for `OC1CCC(C2CCCCC2)CC1` (centres undefined), the molecule was called inactive in [11] and in test [1].

As a reminder, the AC50 is the midpoint of the concentration-response curve, whichever way the signal moves.
